AmpC no deterg – inhibitors of E. coli AmpC beta-lactamase without detergent; AID 485341; hit rate 0.52% among 330,000; Potency, µM (series often up to 57.1 µM), hits mostly inhibitors; AmpC nitrocefin hydrolysis, absorbance 480 nm, 0.0001% Triton; P00811; also: nearly all actives have a fitted effect of over 20% in size
Target sequence (P00811 whole entry, looked up): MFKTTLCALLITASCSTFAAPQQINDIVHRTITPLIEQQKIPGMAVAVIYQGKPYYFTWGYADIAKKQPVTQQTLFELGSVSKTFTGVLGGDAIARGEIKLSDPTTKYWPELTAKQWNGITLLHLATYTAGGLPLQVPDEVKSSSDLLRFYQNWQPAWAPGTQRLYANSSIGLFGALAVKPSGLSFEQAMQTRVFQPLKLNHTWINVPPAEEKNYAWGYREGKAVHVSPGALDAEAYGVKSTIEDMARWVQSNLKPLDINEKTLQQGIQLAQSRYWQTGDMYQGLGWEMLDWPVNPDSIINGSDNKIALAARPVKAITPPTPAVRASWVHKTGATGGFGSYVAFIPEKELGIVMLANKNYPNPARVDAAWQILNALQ
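20 mM phosphate pH 7.0 + 0.01% (detergent screen) or 0.0001% Triton X-100; 5.3 nM AmpC reagent; cpd preinc 15 min RT; nitrocefin (800 uM stock) to start; A480 q20 s × 4 min; Activity was normalised to no-enzyme and no-compound control wells.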
AMA1 RON2 block – inhibitors of Plasmodium falciparum AMA1-RON2 interaction; hit rate 0.2% among 360,000; AID 720542; AlphaScreen AMA1-biotinylated RON2 peptide binding; Potency, µM (series often up to 58.2 µM), actives largely listed as inhibitors; also: nearly all actives have a fitted effect of over 45% in size
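AMA1 (3D7) with his tag at 25 nM final met compounds first, then biotinylated RON2 peptide at 25 nM; detection used donor plus acceptor beads, 10 µg/mL apiece, read by AlphaScreen after 30 min at room temperature.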
SARS PLpro yeast – SARS-CoV PLP inhibition in yeast | S. cerevisiae expressing SARS-CoV PLpro, growth rescue | AID 485353 | Potency, µM (top dose mostly 32.9 µM), actives largely listed as activators | hit rate 0.19% among 330,000; calls by dose curve; also: nearly all actives have a fitted effect of over 55% in size
CHX counter – counter-screen for Shiga toxin inhibitors: cycloheximide protein synthesis inhibition; max response, %; hit rate 12% among 300,000; cell reporter, cycloheximide protein synthesis inhibition counterscreen; in the data active = max response mostly above about 13%, no sharp cut-off; inactive = mostly below about 14%; also: read at 38.3 µM for the half of the compounds with a filed dose
Shiga toxin inh – inhibitors of Shiga toxin in Vero cells; Vero cells, Shiga toxin protein synthesis inhibition reporter; inhibition, % at 38.7 µM; hit rate 9.2% among 290,000; in the data active = inhibition mostly above about 28%, no sharp cut-off; inactive = mostly below about 43%
AmpC detergent – blocks E. coli AmpC beta-lactamase in detergent assay. P00811. AmpC hydrolysis of nitrocefin, absorbance 480 nm, 0.01% Triton. Potency, µM (doses to about 114 µM), usual class: inhibitors. hit rate 0.041% among 370,000; also: nearly all actives have a fitted effect of over 25% in size
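20 mM phosphate pH 7.0 + 0.01% (detergent screen) or 0.0001% Triton X-100; 5.3 nM AmpC reagent; cpd preinc 15 min RT; nitrocefin (800 uM stock) to start; A480 q20 s × 4 min; Activity was normalised to no-enzyme and no-compound control wells.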
Of the large screens only hits and unclear results are named; the others gave an inactive call. Many of the other results were omitted from the sample, so hits are more common in it than they were. Unless noted, calls follow the shape of the dose curve; as a rule, active = well fitted curve in the direction sought with a large enough effect; inconclusive = small, poorly fitted or top-dose-only effect, or another doubt; inactive = no such curve, though single readings can be large; an effect the other way counts as inactive or inconclusive.

Cc1ccc(Cl)cc1N1CCN(C(=O)c2cc(S(=O)(=O)N3CCC(C)CC3)cn2C)CC1	none (no result: AmpC no deterg, AMA1 RON2 block, SARS PLpro yeast, CHX counter, Shiga toxin inh)
COC(=O)CSc1nc2ccc(C)cc2cc1C#N	CHX counter 36.4, Shiga toxin inh 149.2
Cc1ccc(C)c(OCCC(=O)OCC(=O)NCCNC(=O)COC(=O)CCOc2cc(C)ccc2C)c1	AmpC detergent inconclusive (no result: CHX counter, Shiga toxin inh)
COc1cccc(-n2nnnc2SCC(=O)NCCc2ccc(OC)c(OC)c2)c1	none
O=C(CCN1CCN(c2ccccc2F)CC1)Nc1ccccc1F	SARS PLpro yeast inconclusive, CHX counter 18
Nc1cc(=O)[nH]c(SCCSc2ccc(F)cc2)n1	none
O=C(Cc1cccc2ccccc12)N/N=C/c1ccncc1	none
COCc1c(C(=O)N2CCc3ccccc32)oc2ccccc12	Shiga toxin inh 70
Cc1ccc(S(=O)(=O)N(C)c2ccc(C(=O)NCCc3ccccc3)cc2)cc1	CHX counter 32, Shiga toxin inh 62
COc1ccccc1NC(=O)NCCC1=CCCCC1	none
COc1ccc(/C=N/NC(=S)Nc2cccc(C(=O)O)c2)cc1OC	CHX counter 16
C/C(CC(=O)Nc1cccc(C(F)(F)F)c1)=N\NC(=O)c1cnccn1	CHX counter 26, Shiga toxin inh 53
CC(=O)Nc1ccc(N/C=C/C(=O)c2ccc(C)o2)cc1	CHX counter 22.2, Shiga toxin inh 70.6, AmpC detergent inconclusive
Cn1cnnc1Sc1nc2ccccc2nc1NS(=O)(=O)c1ccccc1	AmpC detergent inconclusive
O=C1N=C(N2CCN(c3cccc4ccccc34)CC2)S/C1=C/c1cccs1	none
O=C(Cn1ncnn1)OCc1ccccc1Cl	none
O=C(CSc1nc2ccccc2o1)Nc1nncs1	AmpC detergent inconclusive
COC(=O)c1ccc(COc2ccccc2OC)o1	none
Cc1cccc(C(=O)Nc2cccc(C(=O)Nc3cc(C)ccn3)c2)c1	CHX counter 8.5
CN1CCc2c(C#N)c(N3CCCCC3)nc(N3CCOCC3)c2C1	none (no result: AmpC no deterg, SARS PLpro yeast, CHX counter, Shiga toxin inh, AmpC detergent)
CC1(C(=O)Nc2cnc3ccccc3c2)CCN1Cc1ccc2c(c1)OCCO2 (centres undefined)	none (no result: AmpC no deterg, SARS PLpro yeast, CHX counter, Shiga toxin inh, AmpC detergent)
COc1cccc(-c2cc(C(F)(F)F)n3ncc(C(=O)O)c3n2)c1	none
CCNc1nnc(-c2ccc(C)cc2)o1	CHX counter 42, Shiga toxin inh 107
O=C(Nc1ccccc1)c1ccccc1N=Cc1ccccc1O	CHX counter 47.2, Shiga toxin inh active
COc1ccc([C@@H]2[C@H]3C(=O)N(c4cccc(C(F)(F)F)c4)C(=O)[C@H]3ON2C)cc1	AmpC detergent inconclusive
CNc1nc(C)c(C(=O)OCC(=O)OC)s1	AmpC detergent inconclusive
CCC1=NN2C(=N)/C(=C\c3cccn3-c3ccc(C)c(C)c3)C(=O)N=C2S1	AmpC detergent inconclusive
O=[N+]([O-])c1ccccc1N/N=C/c1c[nH]c2ccccc12	AmpC no deterg inconclusive, AMA1 RON2 block inconclusive, CHX counter 67, Shiga toxin inh 88
c1cncc(C(c2nnnn2C2CCCCC2)N2CCCCC2)c1 (centres undefined)	none
O=C(NCCSc1ccccc1)c1ccc(CN2CCOCC2)cc1	CHX counter 36, Shiga toxin inh 62
O=C(NNC(=O)c1ccco1)c1ccco1	none (no result: AmpC no deterg, SARS PLpro yeast, CHX counter, Shiga toxin inh, AmpC detergent)
CNC(=O)C1CCN(C(=O)N2CC(C)Oc3ccc(Cl)cc32)CC1 (centres undefined)	none (no result: AmpC no deterg, AMA1 RON2 block, SARS PLpro yeast, CHX counter, Shiga toxin inh)
CC(=O)CC[N+](C)(C)C	none (no result: AmpC no deterg, SARS PLpro yeast, CHX counter, Shiga toxin inh, AmpC detergent)
O=C(Nc1ccc(Oc2ccccc2)nc1)C1CCCCN1Cc1ccc(O)cc1 (centres undefined)	CHX counter 20 (no result: AMA1 RON2 block)
O=C(Nc1cnn(C23CC4CC(CC(C4)C2)C3)c1)c1cc(-c2ccccc2)on1	none
Cc1ccc(C)c(NC(=S)NCc2ccc3[nH]c4c(c3c2)CCCC4)c1	AmpC no deterg 35µM
CC(Cl)C(=O)c1ccc2c(c1)CCN2C(=O)C1CC1 (centres undefined)	CHX counter 21
CC1=NN(C(N)=S)C(=O)C1N=Nc1ccc(F)cc1 (centres undefined)	CHX counter 25.2, Shiga toxin inh 65.7
Cc1ccc2nc(-c3ccncc3)c(NC3CCCC3)n2c1	none
Cc1ccc(NC(=O)c2cccc(OC(F)F)c2)c(OC(F)F)c1	none
Cc1cc(C(=O)CSc2nnc(-c3cccnc3)n2-c2ccccc2)c(C)n1CC1CCCO1 (centres undefined)	CHX counter 23
O=C1c2cccc3c2N(CCC3)C(=O)C1(F)c1ccccc1 (centres undefined)	none (no result: AmpC no deterg, SARS PLpro yeast, CHX counter, Shiga toxin inh, AmpC detergent)
Cc1ccc(/C=N/NC(=O)c2ccco2)cc1	CHX counter 45, Shiga toxin inh 37
CC1CC(C)CN(c2ccc(C(=O)NCc3ccc4c(c3)OCO4)cc2[N+](=O)[O-])C1 (centres undefined)	AmpC no deterg 3.2µM, AMA1 RON2 block inconclusive
CCOC(=O)CSc1nc2cc(OCC)ccc2cc1C#N	CHX counter 65.2, Shiga toxin inh 88.3, AmpC detergent inconclusive
O=C(Nc1cc(F)c(Br)cc1F)c1ccc(Cl)cc1	CHX counter 33.6, Shiga toxin inh 111.0
Cc1nc2c(-c3ccc(F)cc3)cnn2c2c1CCC2	CHX counter 37.7, Shiga toxin inh 53.1
Cc1cc(C)n(-c2nnc(C)n2/N=C/c2cc(Br)ccc2OCc2ccccc2)n1	CHX counter 20
NC(Cc1ccc(Cl)cc1)c1csc(Nc2ccc(-c3ccccc3)nn2)n1 (centres undefined)	none (no result: AmpC no deterg, SARS PLpro yeast, CHX counter, Shiga toxin inh, AmpC detergent)
O=C(N/N=C/c1ccc2cccc(OCc3ccccc3)c2n1)c1ccc(Cl)cc1	CHX counter 31.3, Shiga toxin inh 61.3
C=CCOc1c2ccc(C(=O)NCc3ccc(OC)cc3)cc2nn1C	none
COc1ccc([C@H]2C[C@@H](n3cc(C4CC4)nn3)[C@H](O)CN2C(=O)c2cccs2)cc1	none (no result: AmpC no deterg, SARS PLpro yeast, CHX counter, Shiga toxin inh, AmpC detergent)
CCN(CC)CCNC(=O)CNC(=O)c1nn(-c2ccc(OC)c(OC)c2)c(=O)c2ccccc12	none
Cc1nn(-c2ccc(N3CCOCC3)nn2)c(C)c1CCC(=O)Nc1ccccc1	CHX counter 26
CCOC(=O)c1c(C)oc2c1c(C(c1cccnc1)N1CCCCC1)c(O)c1ccccc12 (centres undefined)	CHX counter 57, Shiga toxin inh 95
Cc1cccc(CNC(=O)c2ccc3nc(Cc4ccccc4F)oc3c2)n1	CHX counter 58, Shiga toxin inh 111
COc1ccc(-c2csc(Nc3ccc(S(N)(=O)=O)cc3)n2)cc1	none
c1ccc2c(CN3CCCCCC3)c[nH]c2c1	CHX counter 39, Shiga toxin inh 73
Cc1cc(C(=O)CSc2nnc(-c3ccncc3)n2-c2ccccc2)c(C)n1C	AmpC detergent inconclusive
Cc1cc(=O)oc(C)c1C(=O)OCC(=O)c1ccccc1	CHX counter 30
CCC(CC)NC(=O)CCc1nc2ccccc2c(=O)[nH]1	none
Cc1csc(=Nc2ccccc2)n1C	CHX counter 21.8
N/C(=N\OC(=O)CCC1CCCCC1)c1ccc([N+](=O)[O-])cc1	AMA1 RON2 block inconclusive
COc1cc(/C=C2/C(=N)N3OC(C)=CC3=NC2=O)ccc1OC(=O)c1ccco1	none
CC(C)N1CCC2(CC1)N=C(c1ccc3c(c1)OCO3)CC(c1cc(Cl)ccc1O)N2 (centres undefined)	AmpC no deterg 17.8µM, CHX counter 47.1, Shiga toxin inh 42.9
